Source: PubChem BioAssay (National Center for Advancing Translational Sciences (NCATS))
Most compounds without a hit are left out; they make up all but 10% or so of the library.
PNC inhibitor: blocks assembly of the perinucleolar compartment. PC3M PTB-GFP, PNC prevalence imaging, 16 h; stronger effect = lower value. activity change (PNC), negative = inhibition, % at 10 µM. 140,000 tested, 3.1% active. AID 2417;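 active means readout at or below -70, meaning at least 70% loss of cells showing the perinucleolar compartment, a nuclear body marking cancer cells; inconclusive means readout between -30 and a set limit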;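 further: plate controls were DMSO wells for no effect and camptothecin positive control wells for full effect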
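Read-out is percentage of cells bearing a perinucleolar compartment, from automated 20x imaging of fixed, Hoechst-stained PC3M PTB-GFP cells. Cells were seeded 4 h, then exposed 16 h to compound (23 nl of library stock) in duplicate plates.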
HPGD block: inhibitors of human 15-hydroxyprostaglandin dehydrogenase (HPGD). P15428. purified HPGD, NADH fluorescence kinetic, PGE2 substrate. Potency, µM, for the others: at the highest dose activity change, negative = inhibition, most hits filed as inhibitors. 150,000 tested, 4.3% active. AID 894; further: potency means the concentration at half of the fitted maximal effect
Target sequence (P15428 whole entry, looked up): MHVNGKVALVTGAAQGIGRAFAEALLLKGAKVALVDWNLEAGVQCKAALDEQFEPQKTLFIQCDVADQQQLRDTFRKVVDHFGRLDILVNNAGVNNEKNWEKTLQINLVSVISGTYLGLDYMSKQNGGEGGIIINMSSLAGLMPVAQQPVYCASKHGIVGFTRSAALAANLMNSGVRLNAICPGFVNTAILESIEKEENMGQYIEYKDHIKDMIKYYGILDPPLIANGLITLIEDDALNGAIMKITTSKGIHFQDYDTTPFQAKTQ
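NADH formation kinetics: reaction with 30 uM PGE2 and 1 mM NAD+ (final), 20 nM enzyme, Tris-HCl pH 8 with Tween 20, after 15 min compound preincubation at room temperature. Fluorescence change, last versus first of five reads.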
ALDH1A1 block: inhibitors of human aldehyde dehydrogenase 1A1; Purified ALDH1A1, NADH fluorescence, propionaldehyde substrate; Potency, µM (titrated, usually from 75.3 µM), for inactives: top-dose activity, negative = inhibition, hits mostly inhibitors; 220,000 tested, 7.3% active; AID 1030;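 further: potency means the concentration at half of the fitted maximal effect; plate controls were no enzyme wells and a reference inhibitor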
Target sequence (P00352 whole entry, looked up): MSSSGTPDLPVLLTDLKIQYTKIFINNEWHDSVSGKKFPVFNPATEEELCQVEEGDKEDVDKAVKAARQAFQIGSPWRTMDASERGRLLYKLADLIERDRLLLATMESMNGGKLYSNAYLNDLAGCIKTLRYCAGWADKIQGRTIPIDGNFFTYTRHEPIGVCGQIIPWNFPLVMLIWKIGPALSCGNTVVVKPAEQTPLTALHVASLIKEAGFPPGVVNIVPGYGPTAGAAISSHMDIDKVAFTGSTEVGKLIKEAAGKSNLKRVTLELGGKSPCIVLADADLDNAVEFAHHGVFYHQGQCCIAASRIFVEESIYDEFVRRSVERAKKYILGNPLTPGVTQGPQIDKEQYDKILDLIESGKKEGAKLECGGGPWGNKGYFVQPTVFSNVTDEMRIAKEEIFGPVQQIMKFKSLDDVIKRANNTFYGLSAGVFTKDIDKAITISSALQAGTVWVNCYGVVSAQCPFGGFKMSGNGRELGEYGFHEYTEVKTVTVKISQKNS
KinaseGlo FLuc: Kinase-Glo luciferase inhibition (counter-screen) | Q27757 | Kinase-Glo luciferase, ATP luminescence, 8 min | Potency, µM (titrated, usually from 38.3 µM), inactives show top-dose activity change, negative = inhibition, most hits filed as inhibitors | 200,000 tested, 0.28% active; active means well fitted inhibition curve with a large enough effect; inconclusive means small, poorly fitted or top-dose-only effect; further: potency means the concentration at half of the fitted maximal effect; nearly all actives have a fitted effect of over 60% in size
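Kinase-Glo luciferase light output from ATP and luciferin was measured with 10 uM ATP, within the enzyme's linear range. Buffer: 50 mM imidazole pH 7.2, 50 mM KCl, 7 mM MgCl2, 0.01% Tween 20, 0.05% BSA; luminescence read after 8 min at ambient temperature.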
Lamin A splicing: changes lamin A minigene splicing in HeLa cells; Potency, µM (doses to about 46.1 µM), for inactives: at the highest dose ratio change, negative = inhibition, most hits filed as inhibitors; 200,000 tested, 0.01% active; HeLa LMNA splicing GFP/RFP minigene ratio, 48 h; active means well fitted inhibition curve with a large enough effect in the signal ratio, with a control signal flat, not every such curve was filed as active; inconclusive means small, poorly fitted or top-dose-only effect, or effect the other way, or a change in a side signal; the % refers to the signal ratio; further: potency means the concentration at half of the fitted maximal effect
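S3 HeLa stable clones carrying a lamin A-EGFP splicing minigene plus DsRed2 were seeded at 600 cells/well in Opti-MEM with 2% FBS, pin-dosed and incubated 48 h at 37°C. Acumen cytometry (488 nm) gave the GFP/RFP total-intensity ratio.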
Active calls of the source: *; ? = inconclusive; · = no result given; [ ] = another dose, or the depositor's remark. Unless noted, the call rests on the fitted dose curve; in most records, active means well fitted inhibition curve with a large enough effect (not every such curve was filed as active); inconclusive means small, poorly fitted or top-dose-only effect, or another doubt; inactive means no such curve, though single readings can be large or run the other way. Unless noted, on the % scale 0 is the no-effect control and ±100 the full control effect.

SMILES | PNC inhibitor | HPGD block | ALDH1A1 block | KinaseGlo FLuc | Lamin A splicing
Cc1ccc(Cn2c(CNS(=O)(=O)c3c(C)cc(C)cc3C)nc3cccnc32)cc1 | · | · | · | · | 10%[46 µM]
O=C(NNc1ccc([N+](=O)[O-])cc1)c1ccccc1F | · | · | ? | -4% | 7%[9.22 µM]
N#C/C(=N\Nc1cccc([N+](=O)[O-])c1)C(=O)c1ccc(Br)cc1 | · | · | 22µM* | -3% | ·
COc1ccc(-c2ccc(SC)nn2)cc1 | · | · | 11% | 4.5µM* | 3%[46 µM]
Cc1ccc2[nH]c(=O)c(CN(CC3CCCO3)S(=O)(=O)c3c(C)ccc4nsnc34)cc2c1 (stereo not drawn) | 4 | -8% | ? | 0% | -1%
CCN(Cc1ccncc1)S(=O)(=O)c1ccc(C(C)=O)cc1 | -3 | -29% | 7.9µM* | -5% | ?
O=C(c1ccco1)N1CCN(C(c2ccccc2F)c2nnnn2Cc2cccs2)CC1 (stereo not drawn) | 18 | -5% | 18µM* | 5% | -9%
COC(=O)c1c(NC(=O)CSc2nc3ccccc3c(=O)n2-c2ccccc2)sc(C)c1C | 12 | -19% | 22% | -1% | 1%
CN(C)c1ccc(-c2cncnc2NCc2cccnc2)cc1 | · | · | 10% | · | 9%
CC(=O)c1ccc(OCC(C)C)c(CC(C(N)=O)C(N)=O)c1 | 19 | -10% | 10% | 1% | 6%
COc1ccc(-c2cc(-c3ccccc3)c(C#N)c(S(C)=O)n2)cc1 (stereo not drawn) | 37 | ? | ? | -4% | ?
Cc1ccc(C(=O)OCc2nnc(-c3ccccc3)o2)o1 | 19 | 7.1µM* | -6% | -8% | 6%
CCOC(=O)c1ccc(NC(=O)CC2NCCNC2=O)cc1 (stereo not drawn) | 10 | -5% | -5% | -1% | 11%
c1ccc2[nH]c(SCc3ccc(-c4nnco4)cc3)nc2c1 | 11 | -28% | -3% | -24% | ?
Cc1ccc(-n2c(SCC(=O)Nc3ccc4c(c3)OCCO4)nc3c([nH]c4ccccc43)c2=O)cc1 | · | · | · | · | -8%[46 µM]
COCCc1nn2c(=O)cc(COC(=O)COc3ccccc3C)nc2s1 | · | · | · | · | 9%[46 µM]
COCCNC(=O)C1CCCN(S(=O)(=O)c2ccc3c(ccn3C)c2)C1 (stereo not drawn) | · | · | · | · | -7%[46 µM]
Cc1nc2ccccn2c1C(=O)NCc1cccnc1 | -85* | -5% | 2% | -2% | 7%
Cc1onc(-c2ccccc2)c1-c1ccnn1S(=O)(=O)c1ccc(Cl)cc1 | · | · | 7.9µM* | · | ·
COc1ccc(C)c2sc(N3CCN(C(=O)c4ccco4)CC3)nc12 | · | · | · | · | 0%[46 µM]
Cc1ccc(C)c2[nH]c(=O)c(CN(Cc3ccco3)C(=S)NCC3CCCO3)cc12 (stereo not drawn) | · | · | 20µM* | -3% | -10%[46 µM]
C=CCN1C(=O)C(CC(=O)O)SC1=Nc1cccc([N+](=O)[O-])c1 (stereo not drawn) | · | · | 14µM* | 2% | -15%[46 µM]
Cc1[nH]ccc(=O)c1OCc1c(F)cccc1Cl | · | · | 15% | 0% | 9%[46 µM]
O=C(OCn1nnc2ccccc2c1=O)C1CCCCC1 | ? | 11µM* | 16µM* | -5% | 8%
CC(=O)Nc1ccc(S(=O)(=O)Nc2ccc(S(=O)(=O)N3CCCCCC3)cc2)cc1 | 4 | -17% | 4µM* | 2% | -15%
SMILES | PNC inhibitor | HPGD block | ALDH1A1 block | KinaseGlo FLuc | Lamin A splicing
Cc1[nH]c2ccccc2c1/C=N/n1cnnc1 | -28 | -13% | 10% | -1% | 3%
COC(=O)C1=C(C(=O)OC)[C@@H]2N(C)c3ccccc3[C@@]23C[C@@H](C(=O)OC)N(S(=O)(=O)c2c(C)noc2C)C3=N1 | · | -6% | 7%[13.5 µM] | -6%[7.66 µM] | -8%[9.22 µM]
COc1cccc(C2(O)CCN(C(=O)C3CCC3)CC2)c1 | -29 | -6% | 1% | -6% | 1%
Cc1cccc(CNC(=O)CN2C(=O)CSc3c2c(C)nn3-c2ccccc2)c1 | · | · | · | · | -3%[46 µM]
COc1cc(/C=C2/C(=O)c3cccc([N+](=O)[O-])c3C2=O)c(Br)cc1O | 1 | 1.4µM* | 8.9µM* | 11µM* | ?
Cc1ccc2cc(CN(CC3CCCO3)C(=S)Nc3ccccc3)c(=O)[nH]c2c1 (stereo not drawn) | · | · | ? | -10% | 23%[46 µM]
Cc1ccc(S(=O)(=O)N2CCCc3cc(NC(=O)c4ccc(C(F)(F)F)cc4)ccc32)cc1 | · | · | · | · | 4%[46 µM]
Cc1cc(C)c(NC(=O)c2sc3nc4c(cc3c2N)C(=O)CC(C)(C)C4)c(C)c1 | 19 | -12% | 0.25µM* | -4% | 4%
COc1cc(/C=N\n2nnnc2N)ccc1OCc1ccc(F)cc1 | 25 | ? | ? | -1% | ?
O=C1CC(Sc2ncccn2)C(=O)N1c1ccccc1 (stereo not drawn) | ? | -10% | 22µM* | 2% | 5%
COc1ccc(-c2c(C)c3ccc(OCC(C)=O)cc3oc2=O)cc1 | · | · | ? | -1% | ?
CC(=O)c1ccc(-n2c(-c3cc(-c4ccco4)[nH]n3)n[nH]c2=S)cc1 | 30 | 5.6µM* | -9% | -2% | 3%
N#CC1=C(N)Oc2n[nH]c(-c3ccccc3)c2C1c1ccsc1 (stereo not drawn) | 19 | -25% | -4% | 3% | -3%
C[C@H](CC[C@@H]1OC1(C)C)C1CC[C@H]2[C@@H]3CC=C4C[C@@H](O)CC[C@]4(C)[C@H]3CC[C@]12C (stereo partly drawn) | · | · | 7% | · | ·
COc1cc(N(C)C)c([N+](=O)[O-])cc1C(=O)N1CCN(Cc2ccccc2)CC1 | · | · | 10µM* | -2% | -3%[9.22 µM]
O=C(COc1ccc(Br)cc1)OCc1nnc(-c2ccccc2)o1 | 18 | 28µM* | -11% | -7% | 2%
COc1cccc(-n2cc(C(=O)Nc3cc(C)c(Cl)cc3OC)c3ccccc3c2=O)c1 | · | · | · | · | -1%[46 µM]
COc1cc2c(C(=O)NCc3ccc4c(c3)OCO4)cn(CC(C)C)c(=O)c2cc1OC | -113* | -3% | 0.14µM* | 2% | -14%
CCOC(=O)C1CCN(C(=O)c2ccc(NC(=O)C3CCCO3)cc2)CC1 (stereo not drawn) | 441 | 25µM* | 1% | 0% | -11%
Cc1ccc(CN(c2ccc(C(=O)N3CCCC3)cc2)S(C)(=O)=O)cc1 | -83* | -13% | 4% | -3% | 16%
Cc1c(Cl)cccc1NS(=O)(=O)c1ccc2c(c1)C1C=CCC1C(c1ccc(C(=O)O)cc1)N2 (stereo not drawn) | · | · | 13µM* | · | ·
CCc1nnc(NC(=O)C2COc3ccccc3O2)s1 (stereo not drawn) | -80* | -7% | 3% | -7% | -3%
C=C1C(=O)C=C2CN(C(=O)c3ccccc3)[C@@](Cc3ccc(OC)cc3)(C(=O)OC)[C@@H]12 | · | 7.1µM* | ? | -5% | ·
OCCSCc1ccccc1 | · | -9% | 0%[13.5 µM] | -4%[7.66 µM] | ·
